Among all 360,000 compounds or so, about 6,000 (1.7%) were called active. Inconclusive results (about 8%) are left out. Calls follow the shape of the dose curve; as a rule, active = well fitted cell-killing curve with a large enough effect; inconclusive = small, poorly fitted or top-dose-only effect, or effect the other way; inactive = flat fitted curve, though single readings scatter. The list comes from a sample in which actives are over-represented; it also holds similar structures and randomly drawn compounds. Where a call stands in place of a potency, no number is given.
Potency is read from the fitted curve at half-maximal effect.

The nature of the test: qHTS for induction of synthetic lethality in tumor cells producing 2HG: qHTS for the HT-1080-NT fibrosarcoma cell line.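 Also: NT is the 2HG producing partner of a matched IDH1 knockdown line; nearly all actives have a fitted effect of over 55% in size.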 Conditions: HT-1080-NT fibrosarcoma viability, CellTiter-Glo ATP luminescence, 48 h; series mostly up to 46.1 µM. The essentials: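 Read-out is CellTiter-Glo luminescence after 10 minutes at room temperature, following 48 hours' compound treatment of HT-1080-NT cells (750 cells/well, RPMI, 5% FBS, 37 degrees C).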
Background: qHTS replaces the single test concentration by a dilution series.
As for `COc1ccc(CN2CCCC(CNC(=O)c3ccc(F)cc3)C2)cc1OC` (stereo unspecified), the Potency result is “inactive”.
Consider `N=c1n(Cc2ccc(Cl)cc2)c2ccccc2n1CC(O)c1ccco1` (stereo unspecified), for which the Potency was 23.1 µM (active).
As to `Cc1cc(C)n(-c2nc(C(F)(F)F)nc3ccccc23)n1`, the Potency result is “inactive”.
With `COc1ccc(CC2c3cc(OC)c(OC)cc3CC[N+]2(C)CCC(=O)OCCCCCOC(=O)CC[N+]2(C)CCc3cc(OC)c(OC)cc3C2Cc2ccc(OC)c(OC)c2)cc1OC` (stereo unspecified) the figure was 18.4 µM (active); with `Cc1ccccc1C(OCC(O)CN1CCCCC1CCO)c1ccccc1` (stereo unspecified), “inactive”.
The value for `COc1ccc(Br)c(Cn2c(C)c(C(=O)NCc3cccs3)sc2=O)c1` was “inactive”; that for `CCN(C(=O)Nc1cccc2ccccc12)c1ccccc1` was “inactive”; that for `Cc1ccc(NC(=S)N(CCCN2CCCC2)Cc2cccn2Cc2ccc(Cl)cc2)cc1` was 23.1 µM (active).
The value for `Cc1cccc(NC(=O)C(C)SCc2ccccc2)c1` (stereo unspecified) was “inactive”; that for `Cc1ccc(C(=O)OCC(=O)NC2CCCCCCC2)cc1C` was “inactive”; that for `CCC(CC)C(C(=O)NC1CCCC1)N1CCN(c2cc(C)nc3ccccc23)CC1` (stereo unspecified) was “inactive”.
For the molecule `O=C(NC1CCCC1)C1CCN(C(=O)Nc2cccc(Cl)c2)CC1`, the Potency entry is “inactive”.
The value for `CCc1nc(C)cn1S(=O)(=O)c1cc(OC)c(C)cc1C` was “inactive”.
The value for `CN(C)CCCN(C(=O)c1ccc(S(=O)(=O)N2CCCCCC2)cc1)c1nc2ccc(Br)cc2s1` was 18.4 µM (active).
For `CCOC(=O)N1CCN(S(=O)(=O)c2ccc(Br)cc2)CC1`, the Potency result was “inactive”.
With `COc1cccc(-n2cc(C(=O)O)c3ccccc3c2=O)c1` the figure was 14.1 µM (active).
Turning to `CCN1CCN(CCNC(=O)c2ccc(/C=C3/Sc4ccccc4N(Cc4cccc(C)c4)C3=O)cc2)CC1`, the Potency was 23.1 µM (active).
The value for `OCCc1ccc(NCCc2ccco2)cc1` was “inactive”; that for `CCCCN(CCCC)CCC(O)c1cc2c(Cl)cc(Cl)cc2c2cc(C(F)(F)F)ccc12` (stereo unspecified) was 14.6 µM (active); that for `Cc1ccc(CCC(=O)Nc2ncc(Cc3cc(Cl)ccc3Cl)s2)o1` was 1.16 µM (active).
The value for `COC(=O)c1cc(NC(=O)Cc2ccccc2[N+](=O)[O-])ccc1Cl` was “inactive”.
The value for `NC(=O)NC(CC(=O)NNC(=O)c1ccccn1)c1ccc(Cl)cc1` (stereo unspecified) was “inactive”.
Turning to `COc1ccc2sc(N(CCCN(C)C)C(=O)c3ccc(S(=O)(=O)N(C)C4CCCCC4)cc3)nc2c1`, the Potency result is “inactive”.
With `O=C(COC(=O)CCc1c[nH]c(=O)[nH]1)Nc1ccccc1Cl` the entry was “inactive”; with `CCN(/N=C/c1ccccc1)c1cc(=O)n(C)c(=O)[nH]1`, “inactive”.
The value for `Cn1c(=O)c2c(ncn2CCc2ccccc2)n(C)c1=O` was “inactive”; that for `CC1(C(=O)Nc2ccc3c(c2)OCCO3)CN(S(C)(=O)=O)CC(=O)N1Cc1cccc(F)c1` (stereo unspecified) was “inactive”.
With `CN(/N=C/c1ccccc1)C(=S)c1ccccc1` the entry was “inactive”; with `Cc1nc(C(F)(F)F)ccc1C(=O)N1CCC1(C)C(=O)NS(=O)(=O)c1ccc(F)cc1F` (stereo unspecified), “inactive”; with `COc1ccc(-c2cc(NC=O)c3ncc(-c4cccc(C(=O)N(C)C)c4)n3c2)c(OC)c1`, “inactive”.
Turning to `COc1ccc(NS(=O)(=O)c2ccc(C(=O)Nc3c(C)n(C)n(-c4ccccc4)c3=O)cc2)cc1`, the Potency result is “inactive”.
As for `O=C(C[C@H]1CC[C@@H](NC(=O)c2ccncc2)[C@@H](CO)O1)NCC1CC1`, the Potency result is “inactive”.
With `COCC1CCCCN1C(=O)c1cc(COc2ccc(C)c(C)c2)on1` (stereo unspecified) the entry was “inactive”; with `CC1(C(=O)NCc2ccccc2)CN(S(C)(=O)=O)CC(=O)N1CC(F)(F)F` (stereo unspecified), “inactive”; with `COCCNc1nc(NCc2ccc(NC(C)=O)cc2)c2sccc2n1`, “inactive”.
With `COc1ccc(Br)cc1/C=N/Nc1ccc(Cl)c(C(=O)O)c1` the entry was “inactive”; with `O=C(CCN1CCCCC1)Nc1ccc(F)c(F)c1`, “inactive”.
With `O=c1[nH]c2cccnc2n(CCNc2ncc(C(F)(F)F)cc2Cl)c1=O` the entry was “inactive”.
In the case of `Cc1cccc(-c2ncc(CN3CCC(CO)(CCCc4ccccc4)CC3)cn2)c1`, the Potency result was “inactive”.
With `COc1ccc(NC(=O)C2Cc3c(-c4cccc(NC(C)=O)c4)ccnc3O2)cc1OC` (stereo unspecified) the entry was “inactive”; with `O=C(Nc1ccc(Cl)cc1)c1csc([C@H]2C[C@H](O)[C@@H](CO)O2)n1`, “inactive”.
As for `COc1ccc(C(C(=O)NC2CCCCC2)N(C(=O)CCl)c2ccccc2Cl)cc1` (stereo unspecified), the Potency is 18.4 µM (active).
As to `O=C1c2ccccc2C(=O)N1CCC#Cc1ccc2cc(C3(O)CCCCC3)oc(=O)c2c1`, the Potency entry is “inactive”.
With `CCOC(=O)[C@]12CCC=C1N(Cc1ccco1)C(=O)[C@H](CC(=O)N1CCSCC1)C2` the entry was “inactive”.
Take `CC(Sc1ccc(S(=O)(=O)N2CCN(C)CC2)cn1)C(=O)NC1CCCC(C)C1C` (stereo unspecified): the Potency result is “inactive”.
`Cc1ccc([C@@H]2CC(=O)[C@@H]3CN(S(=O)(=O)c4ccc(C)cc4)[C@H](c4ccccc4F)C[C@@H]3N2S(=O)(=O)c2ccc(Cl)cc2)cc1`: the Potency entry was “inactive”.
For the molecule `Cc1oc2c(F)c(F)c(F)c(F)c2c1S(=O)(=O)Nc1cccc(C(F)(F)F)c1`, the Potency is 3.26 µM (active).
The value for `CCN1CCN(CC(=O)Nc2sc3c(c2C#N)CCC3)CC1` was “inactive”.
With `CCN(CC)C(=O)CCC(=O)Nc1ccc(C(=O)OC)cc1` the entry was “inactive”.
In the case of `CN1CCN(C(=O)c2ccc(NC(=O)c3ccc(Br)o3)cc2)CC1`, the Potency result was “inactive”.
Take `Cc1ccc(Cc2c(-c3ccco3)nc3ccc(Cl)cn23)cc1`: the Potency is 23.1 µM (active).
The value for `C[C@H]1CN([C@@H](C)CO)C(=O)c2cc(Br)cnc2O[C@H]1CN(C)S(=O)(=O)c1cccs1` was “inactive”; that for `NS(=O)(=O)c1ccc(NC(=O)CSc2nnc3c(n2)[nH]c2ccccc23)cc1` was “inactive”; that for `CCCCOC(=O)Nc1nccs1` was “inactive”.
The value for `CCC(=O)N1Cc2cc(C(=O)NCc3cccc(F)c3)nc(-c3cccc(C4=CCCC4)c3)c2[C@H]1CCO` was “inactive”.
Regarding `Cc1ccc(OS(=O)Nc2cccc3nccnc23)cc1` (stereo unspecified), the Potency is 11.2 µM (active).
With `COCCSc1nnc(NC(=O)CCS(=O)(=O)Cc2ccccc2)s1` the entry was “inactive”.
For the molecule `O=C1C(=O)N(CC2COc3ccccc3O2)c2ccccc21` (stereo unspecified), the Potency entry is “inactive”.
Turning to `FC(F)(F)Oc1ccccc1C(c1nnnn1C1CCCCC1)N1CCN(C/C=C/c2ccccc2)CC1` (stereo unspecified), the Potency result is “inactive”.
Consider `CCCNC(=O)C1(C)CCN1C(=O)C1(c2ccccc2)CC1` (stereo unspecified), for which the Potency result is “inactive”.
With `O=C1CC(c2ccccc2)=NN1c1ccc([N+](=O)[O-])cc1` the figure was 14.6 µM (active).
As to `CCN1C(=O)[C@H]2[C@@H](c3ccc(C(F)(F)F)cc3)N[C@]3(CCCN(Cc4ccc(Br)cc4)C3=O)[C@H]2C1=O`, the Potency result is “inactive”.
The value for `CNC(=O)C[C@H]1C(=O)N(Cc2ccccc2)C[C@@H]1CSC` was “inactive”; that for `O=C(C1CCN(S(=O)(=O)c2cccs2)CC1)N1CCCCCC1` was “inactive”.
For the molecule `COc1cc(NC(=O)C2=C(C)OCCS2)c(Cl)cc1C(=O)NCCCN1CCCC(C)C1` (stereo unspecified), the Potency entry was “inactive”.
Take `CC1(C)C2CCC1(C)C(OC(=O)c1ccc(O)cc1)C2` (stereo unspecified): the Potency entry is “inactive”.
For the molecule `CN1OC[C@@H]2CN(S(=O)(=O)c3cccc(C(F)(F)F)c3)[C@H](c3ccc(-c4cc5ccccc5o4)cc3)C[C@@H]21`, the Potency result was “inactive”.
With `CCOC(=O)[C@]12CCCC=C1N(Cc1ccc3c(c1)OCO3)C(=O)[C@H](CC(=O)N1CCN(C(=O)c3ccco3)CC1)C2` the entry was “inactive”.
With `COc1ccc(/C=C2/CCCc3ccccc3C2=O)cc1` the figure was 8.2 µM (active); with `COc1cccc(CN(C)CC(=O)Nc2ccccc2C(=O)Nc2ccccc2)c1`, “inactive”; with `Cc1ccc(C(O)c2ncc(-c3ccccc3F)[nH]2)cc1F` (stereo unspecified), “inactive”.
With `CCOC(=O)c1cc(NC(=O)c2cccnc2)ccn1` the entry was “inactive”; with `O=C(NCc1ccccn1)[C@@H]1CCCN1C(=O)[C@@H]1CCCN1C(=O)c1ccccc1`, “inactive”.
`FC(F)(F)c1ccccc1Cc1c(-c2ccccc2)nc2c3ccccc3ccn12`: the Potency entry is “inactive”.
Consider `Cn1c(CC(=O)NNC(=O)c2ccccc2F)nc2ccccc21`, for which the Potency result is “inactive”.
For `COC(=O)[C@]12CCCCC=C1N(Cc1ccco1)C(=O)[C@H](CC(=O)NCC1CCCCC1)C2`, the Potency result was “inactive”.
With `COCCOC(=O)c1[nH]c2c(c1C)C(=O)CC(c1ccc(OC)cc1)C2` (stereo unspecified) the entry was “inactive”.
With `Cc1ccccc1Cn1c(C)c(C(=O)NCc2cccc(C(F)(F)F)c2)sc1=O` the entry was “inactive”.
With `O=C(O)c1ccccc1Cc1ccc(F)c2ccccc12`, the Potency entry was “inactive”.
With `COc1ccc(CC(N)c2csc(NC(=O)Nc3ccc(C(C)C)cc3)n2)cc1` (stereo unspecified) the figure was 18.4 µM (active); with `O=C1c2ccccc2-c2ccccc2NC1O` (stereo unspecified), “inactive”.
For the molecule `Cc1ccc2nc(/C(C#N)=C\c3ccc(OC(=O)c4cccs4)cc3)[nH]c2c1`, the Potency was 7.94 µM (active).
Regarding `O=C1CCC(C(=O)OCC(=O)Nc2ccc(OC(F)F)cc2)=NN1`, the Potency entry is “inactive”.
With `COc1ccc(C(=O)C2CCCN(Cc3cccn3-c3ccccn3)C2)c(C)c1` (stereo unspecified) the figure was 8.2 µM (active); with `Cc1ccc(-c2cc(=O)c3ccc(F)cc3[nH]2)cc1`, “inactive”; with `CN(C)CCN(C(=O)CN1C(=O)c2ccccc2C1=O)c1nc2cc3c(cc2s1)OCCO3`, “inactive”.
With `CCNC(=O)c1cc2c(c(-c3cccc(-c4cncnc4)c3)n1)[C@H](CCO)N(C(C)=O)C2`, the Potency entry was “inactive”.
The value for `Oc1c(Cl)cc(Cl)c(Cl)c1Cc1c(O)c(Cl)cc(Cl)c1Cl` was 5.8 µM (active).
Regarding `C[C@H](CO)N1C[C@H](C)[C@@H](CN(C)C(=O)C2CCCCC2)OCc2cnnn2CCCC1=O`, the Potency result was “inactive”.
`N#Cc1c(NC(=O)C2CCCO2)sc2c1CCCCC2` (stereo unspecified): the Potency entry was “inactive”.
For the molecule `COC(=O)c1ccc2nc(-c3cccc(Br)c3)c(Cc3ccccc3C(F)(F)F)n2c1`, the Potency entry was “inactive”.
The value for `Clc1ccccc1Nc1nc(NCc2cccs2)nc2ccsc12` was “inactive”.
In the case of `CCCCC[C@@H]1C=C(C(=O)OCC)[C@H](c2ccccc2)N1S(=O)(=O)c1ccc(C)cc1`, the Potency result was “inactive”.
With `COc1ccc(C(=O)NCC2CCCO2)cc1S(=O)(=O)NCc1ccc(Cl)cc1` (stereo unspecified) the entry was “inactive”; with `CC(C)Oc1cc(F)ccc1-c1cc(C(=O)Nc2ccc(F)cc2)[nH]n1`, “inactive”.
With `O=C(COC(=O)c1cccc(Cl)c1Cl)NC1CCCCCC1` the entry was “inactive”.

Source of the values: PubChem BioAssay AID686970 (National Center for Advancing Translational Sciences (NCATS), 2013).
